# Hit rate of the full screen: of about 93,000 compounds, about 65 (0.07%) were called active.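 Rule for the calls: active = 10 µM primary screen giving 50% or more activity, confirmed by 40% or more on retest at that dose; inactive = the rest.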 The full list was thinned out, with actives kept by preference.
# Target: Integrin beta-2 (Homo sapiens) + Integrin alpha-M (Homo sapiens) (UniProt P05107+P11215)
# Assay: enhancers of CD11b/CD18 adhesion to fibrinogen, primary screen, K562 cells, luminescence (AID 1499)
# Conditions: ATPlite luminescence, at 10 µM, active compounds read high
# Sequence of Integrin beta-2 (Homo sapiens) + Integrin alpha-M (Homo sapiens) (P05107 whole entry, looked up, other chains not shown): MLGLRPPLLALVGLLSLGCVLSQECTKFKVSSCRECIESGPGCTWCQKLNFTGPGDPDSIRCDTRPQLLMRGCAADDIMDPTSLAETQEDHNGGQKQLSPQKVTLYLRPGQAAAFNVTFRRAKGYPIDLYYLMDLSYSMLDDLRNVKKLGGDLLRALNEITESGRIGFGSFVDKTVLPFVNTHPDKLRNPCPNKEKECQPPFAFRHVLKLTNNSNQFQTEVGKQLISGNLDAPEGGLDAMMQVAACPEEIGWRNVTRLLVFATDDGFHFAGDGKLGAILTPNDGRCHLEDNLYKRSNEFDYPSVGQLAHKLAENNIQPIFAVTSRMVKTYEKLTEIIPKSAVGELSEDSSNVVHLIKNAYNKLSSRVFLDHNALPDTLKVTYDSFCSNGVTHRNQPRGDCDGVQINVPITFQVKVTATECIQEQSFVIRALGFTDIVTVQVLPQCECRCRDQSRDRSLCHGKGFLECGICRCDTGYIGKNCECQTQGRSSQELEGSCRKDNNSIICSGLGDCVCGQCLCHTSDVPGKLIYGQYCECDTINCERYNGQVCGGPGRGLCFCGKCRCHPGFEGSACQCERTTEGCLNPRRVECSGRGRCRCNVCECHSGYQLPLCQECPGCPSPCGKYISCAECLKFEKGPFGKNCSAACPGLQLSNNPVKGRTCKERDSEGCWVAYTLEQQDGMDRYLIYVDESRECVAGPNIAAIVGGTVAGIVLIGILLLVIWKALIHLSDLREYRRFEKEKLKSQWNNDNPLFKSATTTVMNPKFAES
row,SMILES,activation
1,CCCc1c(C)nc2c(Br)cccc2c1Cl,2.4% (inactive)
2,O=C(Nc1cc(C(F)(F)F)ccc1Cl)C(=O)N1CCCCC1,10.3% (inactive)
3,C/C(=N\NC(=O)CCn1nc(C)cc1C)C(C)(C)C,2.8% (inactive)
4,CCOC(=O)c1oc2c(CN3CCN(C)CC3)c(O)ccc2c(=O)c1-c1ccc(Br)cc1,2% (inactive)
5,CC(C)[C@H](NC(=O)c1ccc(F)cc1)C(=O)OCC(=O)NC(=O)c1cccn1C,25.8% (inactive)
6,O=C(NNC(=S)Nc1ccc(Br)cc1Cl)c1ccco1,-7.7% (inactive)
7,CCS(=O)(=O)Nc1cccc(-c2cc(-c3ccccc3)c3cc(C)ccc3n2)c1,-5.6% (inactive)
8,COc1ccccc1OCCC(=O)OCC(=O)NCc1ccccc1,3.3% (inactive)
9,Cc1c(Cl)cnc(NC(=O)COC(=O)c2ccc(S(=O)(=O)NCc3ccco3)cc2)c1Cl,12.8% (inactive)
10,COc1ccc(C(=O)OCC(=O)NC(=O)CCSc2ccccc2)cc1,0.6% (inactive)
11,Cc1ccc2nc(SCc3cn4c(C)cc(C)nc4n3)[nH]c2c1,-2.3% (inactive)
12,COC(=O)C1=C(NC(=O)C(C)(C)C)CCS1,1.8% (inactive)
13,Cc1sc2ncnc(Sc3nc4ccccc4s3)c2c1C,12.1% (inactive)
14,CCCC(=O)Nc1cccc(NC(=S)NC(=O)C(C)Oc2ccc(Cl)cc2Cl)c1 (stereo unspecified),-4.3% (inactive)
15,CC1CCN(c2ccc(C(=O)NCc3ccc4c(c3)OCO4)cc2[N+](=O)[O-])CC1,0.5% (inactive)
16,O=C(COC(=O)Cn1cnc2ccccc2c1=O)NCC12CC3CC(CC(C3)C1)C2,5.2% (inactive)
17,CN(Cc1cccs1)C(=O)Cc1c[nH]c2ccccc12,-1.9% (inactive)
18,CCOc1ccc(NC(=S)NC(=O)/C=C/c2ccc(OC)cc2)c([N+](=O)[O-])c1,34.7% (inactive)
19,Cc1cc(C(=O)CSc2nc(N)cc(=O)[nH]2)c(C)n1-c1cccc(F)c1,16.6% (inactive)

row,SMILES,activation
1,O=C(Cn1nnc(-c2ccccc2)n1)NCc1ccc2c(c1)OCO2,-1.1% (inactive)
2,COC(=O)c1ccc(C(=O)OC)c(NC(=S)N2CCN(c3cc(Cl)ccc3C)CC2)c1,-1.1% (inactive)
3,CCCCNC(=O)CSc1nc2ccc(NC(=O)CSc3nnc(N)s3)cc2s1,-3.6% (inactive)
4,Cc1ccc(NC(=O)Nc2ccccc2)c(Br)c1,12.1% (inactive)
5,COc1ccc(/C=C2/C(=O)OCc3cc(OC)c(OC)cc32)c(OC)c1,4% (inactive)
6,CC(=O)N1CCN(CC(=O)Nc2ccc(SC(F)F)cc2)CC1,2.9% (inactive)
7,O=C(CCCCn1c(=O)[nH]c2ccccc2c1=O)NCc1ccc2c(c1)OCO2,-2% (inactive)
8,COc1ccc2oc(-c3cccc(NC(=O)CSc4ccc(Cl)cc4)c3)nc2c1,13.1% (inactive)
9,O=C(CN1CCN(c2ccccn2)CC1)N1CCc2ccccc21,3.8% (inactive)
10,COC(=O)N/N=C/c1ccc(-c2ccc(Cl)c(Cl)c2)o1,-1.3% (inactive)
11,O=C(Nc1ccccc1F)c1ccccc1-c1ccccc1,0.5% (inactive)
12,Cc1cc(C)c(NC(=S)N2CCCC2C(=O)O)c(C)c1 (stereo unspecified),-3.4% (inactive)
13,OCC(CO)(CO)NCc1ccc(-c2ccccc2)cc1,4.4% (inactive)
14,O=C(COC(=O)c1ccc(Cl)nc1)NCc1ccc2c(c1)OCO2,4% (inactive)
15,COc1ccc(NS(=O)(=O)c2ccc(NC(=O)c3ccc(N(C)S(C)(=O)=O)cc3)cc2)cc1,-3.8% (inactive)
16,COc1ccc(/C(N)=N/OC(=O)Cc2ccccc2)cc1,-3.3% (inactive)
17,CCOc1ccc(CCNC(=O)CSc2cc(=O)n(C)c3ccc(Cl)cc23)cc1OCC,0.6% (inactive)
18,Cc1ccc(-n2c(C)cc(C(=O)CSc3nnc4ccccn34)c2C)cc1,-2.4% (inactive)
19,O=C(NC(=S)Nc1ccc(NC(=O)c2cccs2)cc1)c1ccc([N+](=O)[O-])cc1,55.8% (inactive)

row,SMILES,activation
1,CCCN1CNC(=S)N(CCc2ccccc2)C1,5.1% (inactive)
2,Cc1ccccc1NC(=O)CSC1=NCCN1,3.2% (inactive)
3,COc1cccc(N(C(=O)C2COc3ccccc3O2)C(C(=O)NC2CCCCC2)c2ccc(O)cc2)c1 (stereo unspecified),-0.8% (inactive)
4,OC(COCC1COc2ccccc2O1)CN1CCN(c2ccc(F)cc2)CC1 (stereo unspecified),4.1% (inactive)
5,CCN(CC)S(=O)(=O)c1ccc(C)c(NC(=O)COc2ccc(Br)cc2Cl)c1,-2.8% (inactive)
6,CCOc1ncccc1C(=O)N(C)CC(=O)Nc1ccc(F)cc1,-3.5% (inactive)
7,CC(=O)Nc1ccc(NC(=S)NC(=O)c2ccc([N+](=O)[O-])c(C)c2)cc1,0.9% (inactive)
8,O=C(N/N=C/c1cccc([N+](=O)[O-])c1)C1CC(=O)N(c2ccc(Br)cc2)C1 (stereo unspecified),-1.9% (inactive)
9,CCOc1ccc(/C=N/OCC(=O)NCc2cccs2)cc1,-0.5% (inactive)
10,CC(C)NC(=S)N1CCN(S(C)(=O)=O)CC1,0.6% (inactive)
11,O=C(Oc1ccccc1Cl)c1ccc(N2CCOCC2)c([N+](=O)[O-])c1,-0.9% (inactive)
12,O=C(CSc1nc2ccccc2[nH]1)Nc1nc(-c2ccccc2)c(-c2ccccc2)o1,-6.7% (inactive)
13,N#CCOc1ccc(C2=NO[C@@H]3[C@@H]4C[C@@H]([C@H]5C(=O)N(c6ccc7c(c6)OCO7)C(=O)[C@@H]45)[C@H]23)cc1,0.6% (inactive)
14,COc1ccc2c(CN3CCN(S(=O)(=O)c4cccs4)CC3)cc(=O)oc2c1,1.6% (inactive)
15,Cc1c(C(=O)Nc2cccc(-c3nnc4n3CCCCC4)c2)oc2ccccc12,0.4% (inactive)
16,CCOC(=O)c1c(/N=C/c2cc(C)ccc2O)sc2c1CCC2,-6% (inactive)
17,Cc1cc(Br)ccc1SCC(=O)OCC(=O)NCc1ccc2c(c1)OCO2,4.5% (inactive)
18,CCCOC(=O)c1c(NC(=O)c2cnn3c2NC(c2ccccc2)CC3C(F)(F)F)sc2c1CCCC2 (stereo unspecified),62.7% (inactive)

# From PubChem BioAssay AID1499 (Sanford-Burnham Center for Chemical Genomics, 2009)
